According to the supplement of paper PMC12645437, “Orthogonal IMiD-Degron Pairs Induce Selective Protein Degradation in Cells” (ACS Chemical Biology, 2025):
The full ranking holds about 8,300 sequences; the median of “log2 fold change of degron read counts, EGFP-low vs EGFP+ sorted cells (limma voom), compound-induced degradation” is about -1.1, and the highest 2% start at about 3.2. The list comes from a sample in which the highest values are over-represented; it also holds similar and randomly drawn sequences.

T1: CRBN, Q96SW2
T1 chain: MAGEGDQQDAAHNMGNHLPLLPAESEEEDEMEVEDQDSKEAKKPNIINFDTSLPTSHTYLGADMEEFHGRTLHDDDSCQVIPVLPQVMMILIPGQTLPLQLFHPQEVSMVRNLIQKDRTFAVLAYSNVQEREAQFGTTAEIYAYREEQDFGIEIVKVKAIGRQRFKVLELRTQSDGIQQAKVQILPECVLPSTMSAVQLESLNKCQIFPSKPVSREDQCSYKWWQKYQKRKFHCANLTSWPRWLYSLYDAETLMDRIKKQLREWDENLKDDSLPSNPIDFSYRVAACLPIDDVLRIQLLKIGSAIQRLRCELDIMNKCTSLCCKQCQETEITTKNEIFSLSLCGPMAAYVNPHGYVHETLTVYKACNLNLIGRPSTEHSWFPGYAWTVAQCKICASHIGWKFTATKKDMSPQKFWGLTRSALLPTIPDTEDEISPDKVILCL


Molecular target: T1, CRBN, Q96SW2
Assay: log2 fold change of degron read counts, EGFP-low vs EGFP+ sorted cells (limma voom), compound-induced degradation; higher = more compound-induced degradation of the degron-EGFP fusion; degrons are variants of IKZF1/3 zinc finger 2; compound dose not given here
Settings: Jurkat, 18 h
[1] = compound: compound 19 (5-tert-butyl-thalidomide)
[2] = compound: compound 22 (5-morpholino-thalidomide)
[3] = compound: compound 33 (diphenyl IMiD analogue)
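Further: pooled lentiviral library of zinc finger degron-EGFP fusions in mCherry-positive Jurkat cells, FACS-sorted after compound exposure, with degron abundance counted by next-generation sequencing.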

| Sequence | log2 fold change of degron read counts [1] | log2 fold change of degron read counts [2] | log2 fold change of degron read counts [3] | log2 fold change of degron read counts (compound: thalidomide) |
| --- | --- | --- | --- | --- |
| FRCNQCGHPFTQKGNLLRHIKL [46F_47R_49N_50Q_52G_53H_54P_55F_67L_, Q9UKT9] | -1.26 | -1.57 | -1.18 | -0.69 |
| FWCPICGRRFTQKGNLLRHIKL [46F_47W_49P_50I_52G_53R_54R_55F_67L_, Q9UKT9] | -0.549 | 1.78 | -0.519 | -0.365 |
| FDCNQCGRPFTQKGNLLRHIKL [46F_47D_49N_50Q_52G_53R_54P_55F_67L_, Q9UKT9] | -2.11 | -2.72 | -2.47 | -2.01 |
| FTCEVCGAKFTQKGNLLRHIKL [46F_47T_49E_50V_52G_53A_54K_55F_67L_, Q9UKT9] | 0.575 | 1.8 | -0.259 | 2.77 |
| FVCPICGHVFTQKGNLLRHIKL [46F_47V_49P_50I_52G_53H_54V_55F_67L_, Q9UKT9] | -1.93 | -1.85 | -1.17 | -0.831 |
| FFCNQCGHRFTQKGNLLRHIKL [46F_47F_49N_50Q_52G_53H_54R_55F_67L_, Q9UKT9] | -1.77 | -1.83 | -1.97 | -1.98 |
| FTCSVCGHMFTQKGNLLRHIKL [46F_47T_49S_50V_52G_53H_54M_55F_67L_, Q9UKT9] | -2.72 | -3.24 | -2.66 | -2.24 |
| FYCPVCGATFTQKGNLLRHIKL [46F_47Y_49P_50V_52G_53A_54T_55F_67L_, Q9UKT9] | 2.81 | 3.38 | 2.28 | 1.02 |
| FHCPVCGATFTQKGNLLRHIKL [46F_47H_49P_50V_52G_53A_54T_55F_67L_, Q9UKT9] | 1.14 | 1.21 | 1.72 | -0.00776 |
| FACPVCGATFTQKGNLLRHIKL [46F_47A_49P_50V_52G_53A_54T_55F_67L_, Q9UKT9] | 3.23 | 1.68 | 1.17 | 0.555 |
| FWCNQCGHQFTQKGNLLRHIKL [46F_47W_49N_50Q_52G_53H_54Q_55F_67L_, Q9UKT9] | -2.03 | -2.39 | -2.26 | -1.81 |
| FTCNICGAIFTQKGNLLRHIKL [46F_47T_49N_50I_52G_53A_54I_55F_67L_, Q9UKT9] | -1 | 0.0209 | 0.936 | 1.06 |
| FWCDICGANFTQKGNLLRHIKL [46F_47W_49D_50I_52G_53A_54N_55F_67L_, Q9UKT9] | 2.81 | 3.71 | 1.34 | 0.139 |
| FHCDICGANFTQKGNLLRHIKL [46F_47H_49D_50I_52G_53A_54N_55F_67L_, Q9UKT9] | -0.867 | -0.624 | -1.82 | -2.82 |
| FYCDICGANFTQKGNLLRHIKL [46F_47Y_49D_50I_52G_53A_54N_55F_67L_, Q9UKT9] | 2.78 | 3.42 | 1.2 | -0.676 |
| FLCDICGANFTQKGNLLRHIKL [46F_47L_49D_50I_52G_53A_54N_55F_67L_, Q9UKT9] | -1.24 | -1.68 | 0.196 | -0.528 |
| FECDICGANFTQKGNLLRHIKL [46F_47E_49D_50I_52G_53A_54N_55F_67L_, Q9UKT9] | -1.28 | -2.43 | 0.537 | 0.012 |

| Sequence | log2 fold change of degron read counts [1] | log2 fold change of degron read counts [2] | log2 fold change of degron read counts [3] | log2 fold change of degron read counts (compound: thalidomide) |
| --- | --- | --- | --- | --- |
| FCCDICGANFTQKGNLLRHIKL [46F_47C_49D_50I_52G_53A_54N_55F_67L_, Q9UKT9] | 0.761 | 0.588 | 0.858 | -0.326 |
| FDCPVCGAEFTQKGNLLRHIKL [46F_47D_49P_50V_52G_53A_54E_55F_67L_, Q9UKT9] | -0.42 | -1.74 | 0.6 | 0.131 |
| FSCDVCGAAFTQKGNLLRHIKL [46F_47S_49D_50V_52G_53A_54A_55F_67L_, Q9UKT9] | 1.56 | 1.45 | 1.14 | -0.292 |
| LICEICGFTCTQKGNLLRHIKL [46L_47I_49E_50I_52G_53F_54T_55C_67L_, Q9UKT9] | 0.795 | 2.24 | 2.34 | 3.13 |
| FQCEICGADFTQKGNLLRHIKL [46F_47Q_49E_50I_52G_53A_54D_55F_67L_, Q9UKT9] | -0.47 | 0.00637 | 1.29 | 3 |
| FNCEQCGAPFTQKGNLLRHIKL [46F_47N_49E_50Q_52G_53A_54P_55F_67L_, Q9UKT9] | -1.19 | -2 | -2.69 | -2.17 |
| FWCEICGADFTQKGNLLRHIKL [46F_47W_49E_50I_52G_53A_54D_55F_67L_, Q9UKT9] | 0.346 | 0.98 | -0.492 | -1.5 |
| FQCEICGAPFTQKGNLLRHIKL [46F_47Q_49E_50I_52G_53A_54P_55F_67L_, Q9UKT9] | 3.69 | 3.61 | 2.03 | 3.72 |
| FWCEICGAPFTQKGNLLRHIKL [46F_47W_49E_50I_52G_53A_54P_55F_67L_, Q9UKT9] | 3.82 | 3.42 | 2.64 | 1.23 |
| FICEICGAPFTQKGNLLRHIKL [46F_47I_49E_50I_52G_53A_54P_55F_67L_, Q9UKT9] | 2.83 | 3.53 | 2.76 | 3.43 |
| FNCEICGAPFTQKGNLLRHIKL [46F_47N_49E_50I_52G_53A_54P_55F_67L_, Q9UKT9] | 3.39 | 2.54 | 0.567 | 1.58 |
| FGCEICGAPFTQKGNLLRHIKL [46F_47G_49E_50I_52G_53A_54P_55F_67L_, Q9UKT9] | 1.88 | 0.802 | -0.557 | -0.51 |
| FQCEICGRPFTQKGNLLRHIKL [46F_47Q_49E_50I_52G_53R_54P_55F_67L_, Q9UKT9] | -0.793 | -0.383 | -1.07 | 1.31 |
| FWCEICGRPFTQKGNLLRHIKL [46F_47W_49E_50I_52G_53R_54P_55F_67L_, Q9UKT9] | 1.92 | 0.403 | 0.52 | -0.912 |
| FICEICGADFTQKGNLLRHIKL [46F_47I_49E_50I_52G_53A_54D_55F_67L_, Q9UKT9] | -2.33 | -0.887 | -0.381 | 0.298 |
| FNCEICGADFTQKGNLLRHIKL [46F_47N_49E_50I_52G_53A_54D_55F_67L_, Q9UKT9] | -1.15 | -2.31 | -1.14 | -1.4 |
